In PubChem BioAssay (NCATS):
Results filed as inconclusive are left out. The list shows a part of the results. Calls of active or inactive are those of the source. Unless noted, calls come from the whole dose curve; as a rule, active = well fitted curve in the direction sought with a large enough effect; inconclusive = small, poorly fitted or top-dose-only effect, or another doubt; inactive = no such curve, though single readings can be large; an effect the other way counts as inactive or inconclusive.

Key:
[1] = biological target: Calcium and integrin-binding protein 1 (Homo sapiens) (UniProt Q99828); test: Primary qHTS for Identification of Calcium Integrin Binding Protein 1 (CIB1) Competitor (AID 1508620);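 note: GST tagged CIB1 binding a fluorescein labelled alphaIIb integrin peptide tracer; top concentration of the series differs between compounds; % is set by controls: 0 for no effect and ±100 for the full control effect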
Chain of Calcium and integrin-binding protein 1 (Homo sapiens) (Q99828 whole entry, looked up): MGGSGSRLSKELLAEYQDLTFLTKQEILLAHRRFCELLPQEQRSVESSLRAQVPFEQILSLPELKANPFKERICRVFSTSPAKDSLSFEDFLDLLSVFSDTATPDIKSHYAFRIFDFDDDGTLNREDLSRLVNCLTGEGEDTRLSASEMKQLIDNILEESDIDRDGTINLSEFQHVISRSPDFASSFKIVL
In short: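 Fluorescence polarization competition: CIB1-GST (1 uM final) preincubated with compound 15 min at room temperature, then FITC-labeled alphaIIb peptide (100 nM final) added for another 15 min. Polarization read at Ex 480/Em 540.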

[2] = biological target: Rap guanine nucleotide exchange factor 3 (Homo sapiens) (UniProt O95398); test: Confirmatory qHTS for agonist of cAMP-regulated guanine nucleotide exchange factor 3 (EPAC1) (AID 1645881);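 note: EPAC1 catalysed release of BODIPY-GDP from Rap1B seen as fluorescence loss; 100% = effect of cAMP agonist control; nearly all actives have a fitted effect of over 75% in size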
Chain of Rap guanine nucleotide exchange factor 3 (Homo sapiens) (O95398 whole entry, looked up): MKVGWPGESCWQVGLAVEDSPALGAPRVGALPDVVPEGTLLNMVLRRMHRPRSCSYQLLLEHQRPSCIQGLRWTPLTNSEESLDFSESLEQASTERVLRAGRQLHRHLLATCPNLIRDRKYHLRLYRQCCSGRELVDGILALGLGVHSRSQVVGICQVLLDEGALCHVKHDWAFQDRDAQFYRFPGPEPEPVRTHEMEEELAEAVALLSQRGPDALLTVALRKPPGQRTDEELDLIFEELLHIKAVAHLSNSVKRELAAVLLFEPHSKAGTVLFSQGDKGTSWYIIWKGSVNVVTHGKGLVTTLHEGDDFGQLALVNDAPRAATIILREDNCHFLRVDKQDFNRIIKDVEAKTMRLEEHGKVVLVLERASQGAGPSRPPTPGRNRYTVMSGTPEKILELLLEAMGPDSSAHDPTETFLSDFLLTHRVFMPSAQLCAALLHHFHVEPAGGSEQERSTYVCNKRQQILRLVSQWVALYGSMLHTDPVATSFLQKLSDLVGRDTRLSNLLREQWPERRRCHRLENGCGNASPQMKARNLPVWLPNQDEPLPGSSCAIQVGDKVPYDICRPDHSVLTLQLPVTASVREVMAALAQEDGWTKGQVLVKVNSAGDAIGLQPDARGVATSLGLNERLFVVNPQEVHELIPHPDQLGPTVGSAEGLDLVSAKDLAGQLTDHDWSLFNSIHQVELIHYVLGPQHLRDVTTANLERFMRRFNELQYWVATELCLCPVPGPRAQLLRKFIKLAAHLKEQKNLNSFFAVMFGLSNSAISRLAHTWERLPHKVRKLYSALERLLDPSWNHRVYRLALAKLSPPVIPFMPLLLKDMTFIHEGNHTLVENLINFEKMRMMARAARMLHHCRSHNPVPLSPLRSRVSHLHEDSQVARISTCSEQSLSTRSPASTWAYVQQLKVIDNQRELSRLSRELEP

[3] = biological target: Rap guanine nucleotide exchange factor 4 (Homo sapiens) (UniProt Q8WZA2); test: Confirmatory qHTS for agonist of cAMP-regulated guanine nucleotide exchange factor 4 (EPAC2) (AID 1645884);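 note: nucleotide exchange releases bodipy-GDP from Rap1 and this lowers its fluorescence; % is set by controls: 0 for no effect and ±100 for the full control effect; nearly all actives have a fitted effect of over 65% in size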
Chain of Rap guanine nucleotide exchange factor 4 (Homo sapiens) (Q8WZA2 whole entry, looked up): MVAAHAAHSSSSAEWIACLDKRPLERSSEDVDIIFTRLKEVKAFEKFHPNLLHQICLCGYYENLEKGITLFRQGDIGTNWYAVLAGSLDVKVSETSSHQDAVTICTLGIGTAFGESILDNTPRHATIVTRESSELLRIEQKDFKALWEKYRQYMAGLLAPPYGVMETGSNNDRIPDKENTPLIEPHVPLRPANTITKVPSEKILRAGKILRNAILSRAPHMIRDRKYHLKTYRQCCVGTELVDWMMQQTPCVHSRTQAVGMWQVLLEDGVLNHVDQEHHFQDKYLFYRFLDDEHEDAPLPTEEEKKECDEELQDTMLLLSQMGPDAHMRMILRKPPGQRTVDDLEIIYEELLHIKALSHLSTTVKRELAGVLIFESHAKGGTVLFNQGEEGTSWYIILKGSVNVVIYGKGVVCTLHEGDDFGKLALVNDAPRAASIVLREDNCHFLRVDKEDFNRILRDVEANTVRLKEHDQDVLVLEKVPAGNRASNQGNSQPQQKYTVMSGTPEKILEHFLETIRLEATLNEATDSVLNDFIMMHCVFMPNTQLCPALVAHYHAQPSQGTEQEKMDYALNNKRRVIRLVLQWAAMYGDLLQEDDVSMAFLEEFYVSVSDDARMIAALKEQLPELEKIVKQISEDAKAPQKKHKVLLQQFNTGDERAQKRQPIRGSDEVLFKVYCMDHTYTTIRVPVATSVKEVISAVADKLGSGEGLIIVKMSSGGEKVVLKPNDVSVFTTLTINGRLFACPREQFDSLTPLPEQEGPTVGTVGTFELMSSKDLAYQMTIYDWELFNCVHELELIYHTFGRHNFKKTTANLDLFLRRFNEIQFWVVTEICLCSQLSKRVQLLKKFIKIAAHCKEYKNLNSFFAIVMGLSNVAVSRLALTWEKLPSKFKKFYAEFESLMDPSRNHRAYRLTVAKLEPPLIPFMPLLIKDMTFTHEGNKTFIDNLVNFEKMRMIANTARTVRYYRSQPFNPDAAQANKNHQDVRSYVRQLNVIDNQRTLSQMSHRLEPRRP

[4] = biological target: Rap guanine nucleotide exchange factor 4 (Homo sapiens) (UniProt Q8WZA2); test: Confirmatory qHTS for antagonist of cAMP-regulated guanine nucleotide exchange factor 4 (EPAC2) (AID 1645885); note: % is set by controls: 0 for no effect and ±100 for the full control effect; nearly all actives have a fitted effect of over 25% in size
[5] = biological target: Rap guanine nucleotide exchange factor 3 (Homo sapiens) (UniProt O95398); test: Counterscreen qHTS for antagonist of cAMP-regulated guanine nucleotide exchange factor 3 (EPAC1) (AID 1645888);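 note: fluorescence loss as bound BODIPY-GDP is released from Rap1B; % of control where 0% means no effect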
In short: (§1)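 Measured: fluorescence of BODIPY-GDP bound to Rap1B, which falls as exchange proceeds. Conditions include 50 uM competing GDP, 5 and 30 min reads, and a later cAMP challenge for antagonist detection.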

[6] = biological target: Rap guanine nucleotide exchange factor 3 (Homo sapiens) (UniProt O95398); test: Counterscreen qHTS for agonist of cAMP-regulated guanine nucleotide exchange factor 3 (EPAC1) (AID 1645889); note: % of control where 0% means no effect; nearly all actives have a fitted effect of over 40% in size
In short: as §1

[7] = AP1 Signaling Pathway (AID 357; active = well fitted curve in either direction with a large enough effect, not every such curve was filed as active;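 note: ME-180 reporter cells stimulated with EGF at its EC50 level; % is set by controls: 0 for no effect and ±100 for the full control effect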); conditions: ME-180 AP-1-bla reporter, EGF-induced, beta-lactamase ratio, 5 h; at 7.69 µM (top of the series) unless noted
In short: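 A ratiometric CCF4 readout (405 nm excitation; 460 and 530 nm emission) quantified AP-1-driven beta-lactamase in ME-180 cells after 5 h with compound and EC50 EGF; AC50 values were derived for activators and inhibitors.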

[8] = NFAT Signaling Pathway (AID 444; active = well fitted curve in either direction with a large enough effect, not every such curve was filed as active;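 note: carbachol stimulus at about its EC50 of 1 µM final; % is set by controls: 0 for no effect and ±100 for the full control effect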); conditions: Jurkat NFAT-bla M1, carbachol, beta-lactamase ratio, 5 h; at 7.69 µM (top of the series) unless noted
In short: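 Jurkat cells carrying an NFAT-driven β-lactamase reporter and co-transfected muscarinic M1 receptor were treated with compound plus carbachol (1 uM final, an EC50 level) for 5 h at 37 °C. CCF4 loading followed for 1 h at RT; 460/530 nm ratio gave %activity.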

[9] = Stat Signaling Pathway (AID 446; active = well fitted curve in either direction with a large enough effect, not every such curve was filed as active;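 note: ME-180 cervical cancer cells given 40 pM IL-6 alongside compound; SIE-controlled beta-lactamase reporter measured as 460/530 nm FRET emission ratio; % is set by controls: 0 for no effect and ±100 for the full control effect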); conditions: ME-180 SIE beta-lactamase reporter, IL-6 stimulated, 5 h; at 7.69 µM (top of the series) unless noted
In short: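 Reporter line: ME-180 cervical carcinoma, SIE-beta-lactamase. Treatment: compound with 40 pM IL-6, 5 hrs, 37 C, in low-serum OPTI-MEM with 10 mM HEPES pH 7.3. Detection: 460/530 nm fluorescence.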

[10] = biological target: Glucocorticoid receptor (Homo sapiens) (UniProt P04150); test: GR-GFP Redistribution (AID 450;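 active = compounds whose dose series gives a full or clear partial fitted curve of increased nuclear translocation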; note: potency is the fitted concentration of half-maximal effect); conditions: U2OS GR-GFP nuclear translocation, laser cytometry, 2 h
Chain of Glucocorticoid receptor (Homo sapiens) (P04150 whole entry, looked up): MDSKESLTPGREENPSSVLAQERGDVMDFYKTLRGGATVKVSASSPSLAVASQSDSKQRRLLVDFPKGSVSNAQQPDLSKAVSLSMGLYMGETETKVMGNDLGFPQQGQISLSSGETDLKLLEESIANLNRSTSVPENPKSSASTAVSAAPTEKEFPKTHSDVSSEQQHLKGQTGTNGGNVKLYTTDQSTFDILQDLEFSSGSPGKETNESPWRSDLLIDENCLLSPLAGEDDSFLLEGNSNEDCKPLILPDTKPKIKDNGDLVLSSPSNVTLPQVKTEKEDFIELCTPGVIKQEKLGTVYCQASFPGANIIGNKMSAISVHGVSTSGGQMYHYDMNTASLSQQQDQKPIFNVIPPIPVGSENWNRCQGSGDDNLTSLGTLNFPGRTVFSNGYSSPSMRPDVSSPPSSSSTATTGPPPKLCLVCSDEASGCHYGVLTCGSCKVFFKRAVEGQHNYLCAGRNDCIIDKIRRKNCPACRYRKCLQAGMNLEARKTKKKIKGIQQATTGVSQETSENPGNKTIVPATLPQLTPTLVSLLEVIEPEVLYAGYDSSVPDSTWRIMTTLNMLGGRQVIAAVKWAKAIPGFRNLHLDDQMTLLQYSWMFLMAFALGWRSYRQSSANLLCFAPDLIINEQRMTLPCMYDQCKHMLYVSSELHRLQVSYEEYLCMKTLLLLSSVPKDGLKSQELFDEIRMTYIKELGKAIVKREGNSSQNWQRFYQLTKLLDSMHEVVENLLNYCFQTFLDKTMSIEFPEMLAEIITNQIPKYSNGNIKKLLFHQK

[11] = biological target: Glutathione peroxidase 1 (Homo sapiens) (UniProt P07203); test: Primary qHTS Assay for Inhibitors of Recombinant Selenoprotein Glutathione Peroxidase 1 (GPX1) (AID 1845191); note: % is set by controls: 0 for no effect and ±100 for the full control effect; nearly all actives have a fitted effect of over 65% in size
Chain of Glutathione peroxidase 1 (Homo sapiens) (P07203 whole entry, looked up): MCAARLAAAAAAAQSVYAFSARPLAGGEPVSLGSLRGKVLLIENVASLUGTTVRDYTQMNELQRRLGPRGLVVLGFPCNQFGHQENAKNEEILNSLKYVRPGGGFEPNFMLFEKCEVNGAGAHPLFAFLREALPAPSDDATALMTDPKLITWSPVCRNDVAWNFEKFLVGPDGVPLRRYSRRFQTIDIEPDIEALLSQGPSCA
In short: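 Recombinant GPX1 (10 nM final) was preincubated with compound for 30 min at room temperature, then reacted with 1 mM GSH, 0.5 mM CHP, 0.5 mM NADPH and 100 nM glutathione reductase; NADPH fluorescence (340/450 nm) was read at 0 and 15 min.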

[12] = biological target: Rap guanine nucleotide exchange factor 3 (Homo sapiens) (UniProt O95398); test: Confirmatory qHTS for antagonist of cAMP-regulated guanine nucleotide exchange factor 3 (EPAC1) (AID 1645880); note: nearly all actives have a fitted effect of over 55% in size; note: potency is the fitted concentration of half-maximal effect;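 for activity, negative = inhibition: plate controls were DMSO only for no effect and full effect of the ATA control for full effect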
In short: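 Nucleotide exchange uses 100 nM EPAC1, 250 nM RAP1B-BODIPY-GDP and 50 uM GDP, with compounds in a concentration-titration series. After 5 min at room temperature, fluorescence (480 nm ex/540 nm em) is read every 5 min for 30 min. Data are normalized to control ATA and DMSO.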

[13] = biological target: DNA repair nuclease/redox regulator APEX1 (Homo sapiens) (UniProt P27695); test: Confirmation qHTS Assay for Inhibitors of the Human Apurinic/apyrimidinic Endonuclease 1 (APE1) (AID 2572); conditions: purified APE1, fluorogenic abasic-site DNA cleavage; note: potency is the fitted concentration of half-maximal effect; nearly all actives have a fitted effect of over 30% in size
In short: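 Fluorescence gain at 598 nm (Ex 525 nm) reports APE1 cleavage of a TAMRA/BHQ-2-labelled duplex carrying a tetrahydrofuran abasic site, 50 nM final. Activity taken as third-minus-first kinetic read after 15 min compound preincubation, room temperature.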

[14] = biological target: Tyrosyl-DNA phosphodiesterase 1 (Homo sapiens) (UniProt Q9NUW8); test: Confirmation Assay for Inhibitors of Tyrosyl-DNA Phosphodiesterase (TDP1) (AID 489007); conditions: recombinant human TDP1 enzymatic activity, dose-response; note: potency is the fitted concentration of half-maximal effect; nearly all actives have a fitted effect of over 40% in size
Chain of Tyrosyl-DNA phosphodiesterase 1 (Homo sapiens) (Q9NUW8 whole entry, looked up): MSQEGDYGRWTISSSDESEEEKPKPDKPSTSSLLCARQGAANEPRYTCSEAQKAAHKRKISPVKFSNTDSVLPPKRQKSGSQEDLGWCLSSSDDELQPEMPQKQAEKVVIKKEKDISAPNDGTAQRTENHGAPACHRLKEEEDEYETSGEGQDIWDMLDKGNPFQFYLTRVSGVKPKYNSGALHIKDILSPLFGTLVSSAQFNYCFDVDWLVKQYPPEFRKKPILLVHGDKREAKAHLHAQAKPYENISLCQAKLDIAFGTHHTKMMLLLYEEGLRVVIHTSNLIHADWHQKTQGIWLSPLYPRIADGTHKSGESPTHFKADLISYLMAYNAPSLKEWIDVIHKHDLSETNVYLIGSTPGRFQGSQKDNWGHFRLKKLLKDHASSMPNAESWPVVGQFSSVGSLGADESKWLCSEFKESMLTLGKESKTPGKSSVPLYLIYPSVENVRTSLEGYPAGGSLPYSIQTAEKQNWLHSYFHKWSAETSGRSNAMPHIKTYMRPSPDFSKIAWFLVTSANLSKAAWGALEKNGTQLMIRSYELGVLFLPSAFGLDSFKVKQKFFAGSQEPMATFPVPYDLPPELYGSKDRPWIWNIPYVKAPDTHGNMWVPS
In short: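 Recombinant E. coli-expressed Tdp1 (1 nM final) was preincubated with compounds 15 min at room temperature, then reacted 5 min with 15 nM 5'-biotin/3'-phosphotyrosine-FITC DNA substrate; cleavage read as loss of AlphaScreen signal (10 ug/ml beads, 10 min).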

[15] = biological target: Lethal(3)malignant brain tumor-like protein 1 (Homo sapiens) (UniProt Q9Y468); test: qHTS Assay for the Inhibitors of L3MBTL1: Hit Validation (AID 540279); conditions: L3MBTL1 methyl-lysine binding inhibition, biochemical qHTS; note: potency is the fitted concentration of half-maximal effect; nearly all actives have a fitted effect of over 70% in size
Chain of Lethal(3)malignant brain tumor-like protein 1 (Homo sapiens) (Q9Y468 whole entry, looked up): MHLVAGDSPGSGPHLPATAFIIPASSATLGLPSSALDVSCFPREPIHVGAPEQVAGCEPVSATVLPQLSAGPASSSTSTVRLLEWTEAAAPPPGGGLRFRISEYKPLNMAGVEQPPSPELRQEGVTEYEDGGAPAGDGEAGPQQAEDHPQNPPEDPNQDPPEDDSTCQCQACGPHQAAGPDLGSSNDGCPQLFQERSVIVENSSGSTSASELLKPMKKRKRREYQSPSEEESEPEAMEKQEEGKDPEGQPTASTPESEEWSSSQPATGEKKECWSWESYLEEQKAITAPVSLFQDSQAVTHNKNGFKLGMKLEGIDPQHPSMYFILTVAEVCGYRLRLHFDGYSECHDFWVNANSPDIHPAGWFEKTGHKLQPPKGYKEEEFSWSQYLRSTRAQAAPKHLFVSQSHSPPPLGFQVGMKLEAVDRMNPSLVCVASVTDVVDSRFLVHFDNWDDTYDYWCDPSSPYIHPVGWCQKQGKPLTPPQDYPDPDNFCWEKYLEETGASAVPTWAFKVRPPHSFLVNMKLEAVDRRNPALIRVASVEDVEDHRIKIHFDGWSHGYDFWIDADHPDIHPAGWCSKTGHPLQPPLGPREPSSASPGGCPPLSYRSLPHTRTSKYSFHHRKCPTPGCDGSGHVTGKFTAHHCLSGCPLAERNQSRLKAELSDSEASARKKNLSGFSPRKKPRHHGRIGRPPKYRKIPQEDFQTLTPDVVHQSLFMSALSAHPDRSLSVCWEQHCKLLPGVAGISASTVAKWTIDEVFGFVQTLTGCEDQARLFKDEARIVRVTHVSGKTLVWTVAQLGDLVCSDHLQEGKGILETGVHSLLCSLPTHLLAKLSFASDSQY
In short: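 AlphaScreen competition format: 50 nM L3MBTL1 preincubated 30 min at room temperature with 75 nM biotinylated H3(1-15)K9me1 peptide, then compounds added for 30 min, then streptavidin donor and nickel chelate acceptor beads (10 ug/mL final) for 30 min dark.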

[16] = qHTS Assay for the Inhibitors of L3MBTL1: Hit Validationin AlphaScreen Counterscreen (AID 602224); note: 0% is about no effect
In short: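 Artifact counterscreen: b-His6 1 nM, streptavidin donor + Ni-chelate acceptor beads 10 ug/mL each, cpd pin-transferred, 15 min RT, then beads 30 min RT dark, AlphaScreen read.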

[17] = biological target: Phosphoglycerate kinase, glycosomal (Trypanosoma brucei brucei) (UniProt P07378); test: qHTS for inhibitors of Phosphogylcerate Kinase: Hit Validation Screen (AID 686980); conditions: TbPGK coupled GAPDH assay, Kinase-Glo luminescence; note: potency is the fitted concentration of half-maximal effect; nearly all actives have a fitted effect of over 65% in size
Chain of Phosphoglycerate kinase, glycosomal (Trypanosoma brucei brucei) (P07378 whole entry, looked up): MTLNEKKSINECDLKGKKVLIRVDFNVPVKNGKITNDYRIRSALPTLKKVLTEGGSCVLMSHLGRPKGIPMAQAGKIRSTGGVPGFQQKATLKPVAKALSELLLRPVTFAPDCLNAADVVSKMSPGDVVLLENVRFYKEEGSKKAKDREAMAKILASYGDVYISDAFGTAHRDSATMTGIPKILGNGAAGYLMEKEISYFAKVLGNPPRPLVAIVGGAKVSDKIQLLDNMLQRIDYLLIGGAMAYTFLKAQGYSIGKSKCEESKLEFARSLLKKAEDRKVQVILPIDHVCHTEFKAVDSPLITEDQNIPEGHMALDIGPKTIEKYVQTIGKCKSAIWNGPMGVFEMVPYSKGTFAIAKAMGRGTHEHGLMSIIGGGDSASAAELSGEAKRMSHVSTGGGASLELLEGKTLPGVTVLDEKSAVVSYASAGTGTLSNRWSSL
In short: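 Luminescent ATP detection (Kinase-Glo Plus) follows a 60-minute room-temperature incubation, with wells lacking PGK as controls. Buffer: 100 mM TEA (pH 7.6), 5 mM MgCl2, 0.01% Tween-20. Coupling enzyme GAPDH (100 nM final) supplies unstable 1,3-BPG in-well.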

[18] = biological target: DNA polymerase iota (Homo sapiens) (UniProt Q9UNA4); test: qHTS for Inhibitors of Polymerase Iota: Confirmatory Assay for Cherry-picked Compounds (AID 720496); conditions: Pol iota primer extension, TAMRA/BHQ fluorescence; note: potency is the fitted concentration of half-maximal effect
In short: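 Step 1: 10 nM Pol iota with compound, 15 min, room temperature. Step 2: 50 nM final quenched DNA substrate added. Step 3: fluorescence (ex 525, em 598 nm) read at 0 and after 10 min.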

[19] = biological target: Bifunctional 3'-5' exonuclease/ATP-dependent helicase WRN (Homo sapiens) (UniProt Q14191); test: qHTS for Inhibitors of WRN Helicase: Confirmatory Assay for Cherry-picked Compounds. (AID 720497); conditions: WRN helicase DNA unwinding, fluorescence kinetic; note: potency is the fitted concentration of half-maximal effect; nearly all actives have a fitted effect of over 65% in size
In short: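 Compound and 20 nM WRN incubated 15 min, RT. Forked duplex (100 nM) plus ATP (2 mM) added. Fluorescence monitored kinetically and normalized to controls.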

[20] = qHTS for Inhibitors of WRN Helicase: Thiazole Orange DNA Binding Counterscreen (AID 720499);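 note: drop in dye fluorescence marks compound binding to DNA; % is set by controls: 0 for no effect and ±100 for the full control effect; nearly all actives have a fitted effect of over 60% in size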
In short: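 Thiazole orange displacement from unlabeled DNA (50 nM DNA, 100 nM dye) was monitored by fluorescence, ex 480/em 530 nm, following 15 min room-temperature incubation with pintool-dispensed compounds.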

[21] = biological target: DNA polymerase kappa (Homo sapiens) (UniProt Q9UBT6); test: qHTS for Inhibitors of Polymerase Kappa: Confirmatory Assay for Cherry-picked Compounds (AID 720501); conditions: purified Pol-kappa, fluorescent strand-displacement substrate; note: potency is the fitted concentration of half-maximal effect
In short: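 Human Pol-kappa, dispensed at 10 nM, was preincubated with compounds for 15 min at room temperature. Reactions were started with primer/template substrate (50 nM final) carrying a TAMRA reporter strand and BHQ-2-quenched template, and fluorescence (ex 525/em 598 nm) was read at 0 and 10 min.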

[22] = biological target: DNA polymerase eta (Homo sapiens) (UniProt Q9Y253); test: qHTS for Inhibitors of Polymerase Eta: Confirmatory Assay for Cherry-picked Compounds (AID 720502); conditions: Pol eta primer extension, TAMRA/BHQ fluorescence, 10 min; note: potency is the fitted concentration of half-maximal effect
In short: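 Pol eta 10 nM; substrate 50 nM final (unlabeled primer, TAMRA reporter, BHQ-2 template); preincub. 15 min RT; reads t=0 and t=10 min at ex525/em598.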

[23] = biological target: RecQ-like DNA helicase BLM (Homo sapiens) (UniProt P54132); test: qHTS for Inhibitors of WRN Helicase: BLM Helicase Counterscreen for WRN Inhibitors (AID 720503); conditions: Recombinant BLM helicase DNA unwinding, red fluorescence; note: potency is the fitted concentration of half-maximal effect; nearly all actives have a fitted effect of over 60% in size
In short: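 Reactions were started with 100 nM DNA substrate and 2 mM ATP (final) after compound and 1 nM BLM stood 15 min at room temperature in Tris-HCl pH 8.0 buffer with NaCl, MgCl2, DTT and Tween-20. Two red-fluorescence reads 15 min apart were normalized against DMSO and no-enzyme wells.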

[24] = biological target: Ubiquitin carboxyl-terminal hydrolase 2 (Homo sapiens) (UniProt O75604); test: qHTS for Inhibitors of Ubiquitin-specific Protease USP2a Using CHOP2 as the Reporter: K484 Substrate (AID 652173);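 note: cleavage of internally quenched K48 di-ubiquitin substrate measured as rising fluorescence over time; potency is the fitted concentration of half-maximal effect; nearly all actives have a fitted effect of over 70% in size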
In short: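 USP2 (dispensed at 5 nM) was pinned with compounds, then DiUb K48 internally quenched fluorescent substrate (dispensed at 100 nM) was added. The buffer was 20 mM Tris pH 8, 2 mM beta-mercaptoethanol and 0.05% CHAPS. Cleavage was read kinetically as rising fluorescence, Ex 525/Em 598.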

[25] = qHTS profiling of the MIPE4 collection as inhibitors of Plasmodium falciparum (3D7) proliferation (AID 743344; call rule not given here;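 note: scaled between DMSO vehicle wells and 0.29 µM artemisinin as full inhibition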); conditions: P. falciparum 3D7 in erythrocytes, SYBR Green DNA fluorescence, 72 h; at 28.5 µM (top of the series)
In short: (§2)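 Erythrocytes infected with P. falciparum (0.3% parasitemia, 2.5% hematocrit) incubated with compounds 72 h at 37 C, 5% CO2. Lysis with saponin/Triton buffer containing SYBR Green I, overnight at room temperature in the dark; DNA fluorescence (485/535 nm) normalised to 0.29 uM artemisinin and DMSO.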

[26] = qHTS profiling of the MIPE4 collection as inhibitors of Plasmodium falciparum (DD2) proliferation (AID 743345; call rule not given here); conditions: P. falciparum Dd2 in erythrocytes, SYBR Green DNA, 72 h; at 28.5 µM (top of the series)
In short: as §2

[27] = qHTS profiling of the MIPE4 collection as inhibitors of Plasmodium falciparum (DD2) proliferation (Rep 2) (AID 743346; call rule not given here); conditions: P. falciparum Dd2 in erythrocytes, SYBR Green DNA, 72 h; at 28.5 µM (top of the series)
In short: as §2

[28] = qHTS profiling of the MIPE4 collection as inhibitors of Plasmodium falciparum (HB3) proliferation (AID 743347; call rule not given here;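 note: plate controls were DMSO vehicle wells for no effect and artemisinin wells for full effect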); conditions: P. falciparum HB3 in erythrocytes, SYBR Green DNA, 72 h; at 28.5 µM (top of the series)
In short: as §2

CCOc1ccccc1CNc1ncnc2ccc(-c3c(C)noc3C)cc12
inactive: Potency [1] | outcome [2] | outcome [3] | Potency [4] | outcome [5] | outcome [6]

CNc1oc(-c2cccs2)nc1C#N
inactive: activity change, negative = inhibition [7] 3.62% [at 17.2 µM] | activity change, negative = inhibition [8] 11.4% [at 17.2 µM] | activity, negative = inhibition [9] -2.1% [at 17.2 µM] | Potency [10] > 20.6 µM | Potency [1]

Cc1ccc(NS(=O)(=O)c2cc3c(cc2N[C@H](C)CO)NC(=O)CC3)cc1C
inactive: Potency [1] | Potency [11]

CCC(=O)NC(c1cccs1)c1cc(Cl)c2cccnc2c1O (stereo not drawn)
inactive: Potency [1] | Potency [12] | outcome [2] | outcome [3] | outcome [5] | outcome [6]

Cc1ccccc1NC(=O)CN1C(=O)N/C(=C\c2cccn2-c2cccc(C(=O)O)c2)C1=O
active: Potency [13] 28.2 µM | Potency [14] 1.78 µM | Potency [15] 1.5 µM | Potency [17] 5.8 µM | Potency [18] 16.8 µM | Potency [19] 6.07 µM | Potency [21] 2.99 µM | Potency [22] 16.9 µM | Potency [23] 7.64 µM
inactive: outcome [16] | outcome [20] | Potency [1]

O=C1CCCC2=C1C(c1ccccc1I)N=C(Nc1nc3ccccc3o1)N2 (stereo not drawn)
inactive: Potency [1] | Potency [11]

Cc1ccc(NC(=O)CN2C(=O)N/C(=C\c3cccn3-c3cccc(C(=O)O)c3)C2=O)cc1
inactive: Potency [1]
active: Potency [14] 1.12 µM

CC(=O)NS(=O)(=O)c1ccc(NC(=O)c2cc(-c3ccc(C)c(C)c3)nc3ccccc23)cc1
inactive: Potency [1] | outcome [2] | activation [3] 5.88% [at 17.1 µM] | activity change, negative = inhibition [4] -11.1% [at 12.7 µM] | outcome [5]
active: Potency [24] 12.2 µM | Potency [12] 44.7 µM

CC(C)(C)n1nc(Cc2cccc3ccccc23)c2c(N)ncnc21
58%: parasite growth remaining, % of DMSO control (lower = more inhibition) [26]
23.2%: parasite growth, % of DMSO control [25]
52.6%: parasite growth, % of control (lower = inhibition) [27]
inactive: Potency [1] | Potency [11]
12.7%: growth, % of control [28]
